# Only some compounds are listed: those with a hit (about 2.1% of all), similar ones and a draw of the others.
# Casp6 inh – caspase-6 (human) enzyme inhibition; P55212; purified caspase-6, Z-VEID-R110 cleavage fluorescence; inhibition, % at 12.5 µM; actives 0.53% (n = 350,000); AID 686996;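 active = mean inhibition across replicates at least about 35%, with every replicate also reaching that limit, limit read from the data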
# Target sequence (P55212 24-179 limits assumed): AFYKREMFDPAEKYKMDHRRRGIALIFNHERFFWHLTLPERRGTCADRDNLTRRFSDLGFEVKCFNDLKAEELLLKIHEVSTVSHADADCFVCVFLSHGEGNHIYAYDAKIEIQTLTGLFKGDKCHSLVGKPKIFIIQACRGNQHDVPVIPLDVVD
# Target sequence (P55212 194-293 limits assumed): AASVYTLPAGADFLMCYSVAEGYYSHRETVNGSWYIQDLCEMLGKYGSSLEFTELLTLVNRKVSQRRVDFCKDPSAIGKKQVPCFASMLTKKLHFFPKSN
# NSD2 HMT inh – blocks human histone methyltransferase NSD2; O96028; NSD2 peptide methylation, AlphaScreen, 120 min; inhibition, % at 12.5 µM; actives 0.54% (n = 310,000); AID 743445; in the data active = inhibition above about 50%
# PfHsp90 yeast 2 – reduces growth (ATP signal) of yeast expressing P. falciparum Hsp90. S. cerevisiae expressing PfHsp90, BacTiter-Glo ATP, 48 h; yeast lacking PDR1 and PDR3 efflux regulators. inhibition, % at 9.4 µM. actives 0.32% (n = 310,000). AID 504621;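 active = every replicate shows inhibition above about 80%, whatever the replicate mean, limit read from the data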
# ARNT TACC3 PPI – disruptors of human ARNT/TACC3 interaction; Q9Y6A5; AlphaScreen His-ARNT PAS-B/GST-TACC3 binding, luminescence; TACC3 fragment carries E629A point mutation; inhibition, % at 9.99 µM; actives 0.66% (n = 390,000); AID 623870;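 active = mean inhibition of replicates at least 50% and at least half of replicates each reaching 50%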
# SIRT5 block – blocks human SIRT5 desuccinylation of peptide; Q9NXA8; Purified SirT5, succinyl-peptide AMC, trypsin-coupled fluorescence; inhibition, % at 15 µM; actives 1.1% (n = 330,000); AID 652115; in the data active = inhibition above about 15%
# Target sequence (Q9NXA8 whole entry, looked up): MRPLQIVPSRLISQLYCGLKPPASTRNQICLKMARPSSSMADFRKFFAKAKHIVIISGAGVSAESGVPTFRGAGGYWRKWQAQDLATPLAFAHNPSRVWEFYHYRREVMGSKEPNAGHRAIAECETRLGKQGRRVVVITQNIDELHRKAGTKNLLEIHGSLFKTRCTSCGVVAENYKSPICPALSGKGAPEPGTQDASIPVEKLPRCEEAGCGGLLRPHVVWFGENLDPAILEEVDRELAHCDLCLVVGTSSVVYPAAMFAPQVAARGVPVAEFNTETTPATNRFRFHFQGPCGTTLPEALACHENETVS
# A number is an active result; - = inactive; . = no result given; + = active, no number.
SMILES,Casp6 inh,NSD2 HMT inh,PfHsp90 yeast 2,ARNT TACC3 PPI,SIRT5 block
O=[S@]1Oc2ccccc2-c2ccccc21,-,-,109.7,-,-
COc1ccc(-c2cnc3c(c2)C(=O)N([C@@H](C)CO)C[C@H](C)[C@H](CN(C)Cc2cccnc2)O3)cc1,-,.,.,-,-
O=C(COC(=O)c1cc(=O)[nH]c2ccccc12)NC1CCCC1,-,-,-,.,25.2
COc1ccc(NCc2ccccc2[N+](=O)[O-])cc1OC,.,-,-,-,.
C[C@H]1CN([C@@H](C)CO)C(=O)Cc2cc(NS(=O)(=O)c3ccc(Cl)cc3)ccc2O[C@@H]1CN(C)Cc1ccc(Cl)c(Cl)c1,.,.,.,-,15
CC1=C(C#N)C(=O)NC(=O)/C1=C\c1ccc(-c2cc(C)c(C)cc2[N+](=O)[O-])o1,.,.,-,-,17.0
O=C1NC(Cc2ccc(O)cc2)c2nc3ccc(F)cc3c(=O)n2-c2ncccc21 (centres undefined),-,.,.,.,22
COc1ccc2c3c([nH]c2c1)[C@@H](CO)N(C(=O)C1CCC1)CC31CN(C(=O)c2ccccn2)C1,-,.,.,.,-
CCCNC(=O)N1CCC2(CC1)CN(C(=O)COC)[C@@H](CO)c1c2c2ccc(OC)cc2n1C,-,.,.,.,-
CC(C)CC#Cc1ccc2c(c1)O[C@@H](CN(C)C(=O)NC1CCCC1)[C@@H](C)CN([C@@H](C)CO)S2(=O)=O,-,.,.,-,16
COc1ccc(NC(=O)Nc2ccc3c(c2)C(=O)N([C@@H](C)CO)C[C@@H](C)[C@H](CN(C)Cc2ccncc2)OCCCC[C@H](C)O3)cc1,-,.,.,-,-
S=c1[nH]c2cc(Cl)c3cccnc3c2o1,51,-,-,-,-
O=C(c1ccccn1)N1C[C@@H]2[C@H](c3ccccc31)[C@H](CO)N2C(=O)c1ccccn1,.,.,.,-,.
Cc1ccccc1OCC(=O)Nc1ccccc1N1CCC(C)CC1,-,-,-,45.1,-
Cc1ccc(NC(=S)N/N=C/c2ccc([N+](=O)[O-])s2)cc1,-,-,100.3,-,-
Cc1cc(NC(=O)c2cc(-c3ccccc3)on2)no1,.,.,-,-,.
C[C@@H]1CN([C@H](C)CO)C(=O)Cc2cc(NC(=O)CCCCCC(=O)Nc3ccccc3N)ccc2O[C@@H]1CN(C)Cc1ccc(Oc2ccccc2)cc1,-,.,.,-,16
COc1cccc(NC(=O)N[C@H]2C=C[C@@H](CC(=O)Nc3ccccc3)O[C@@H]2CO)c1,-,.,.,-,-
C[C@@H]1CN([C@H](C)CO)S(=O)(=O)c2ccc(C#CC3CCCCC3)cc2O[C@@H]1CN(C)Cc1cccnc1,-,.,.,-,98.6
C[C@@H]1CN([C@@H](C)CO)S(=O)(=O)c2ccc(C#CC3CCCCC3)cc2O[C@H]1CN(C)Cc1cccnc1,.,.,.,.,-
O=[N+]([O-])/C=C\c1ccc(N2CCCC2)c(F)c1,.,-,105.5,-,.
C[C@@H]1CCCCO[C@@H](CN(C)S(=O)(=O)c2ccc(F)cc2)[C@@H](C)CN([C@H](C)CO)C(=O)c2cc(NC(=O)CCCN(C)C)ccc2O1,-,.,.,-,-
O=C(C[C@H]1C=C[C@H](NC(=O)Nc2ccc3c(c2)OCO3)[C@@H](CO)O1)NCc1ccc(Cl)cc1,-,.,.,-,.
O=C(N/N=C/c1ccccn1)c1cc(-c2ccc(Br)cc2)nc2ccccc12,-,-,106,-,.
Cc1ccc(S(=O)(=O)N(C)C[C@H]2OCCCC[C@H](C)Oc3ccc(NS(=O)(=O)c4ccc(F)cc4)cc3C(=O)N([C@H](C)CO)C[C@@H]2C)cc1,-,.,.,-,20
SMILES,Casp6 inh,NSD2 HMT inh,PfHsp90 yeast 2,ARNT TACC3 PPI,SIRT5 block
CCNC(=O)C[C@@H]1CC[C@H]2[C@@H](COc3ccc(NC(=O)C4CCCCC4)cc3C(=O)N2C)O1,-,.,.,-,-
CCCn1cc(NC(=O)c2cc(-c3ccccc3)on2)cn1,.,-,-,-,.
COc1ccccc1-c1cn(CC[C@@H]2CC[C@H](NS(=O)(=O)c3ccccc3C)[C@H](CO)O2)nn1,-,.,.,-,-
CCC(=O)N1C[C@H](C)[C@@H](OC)CN(C)C(=O)c2cc(NC(=O)NC(C)C)ccc2OC[C@H]1C,-,.,.,-,-
CC(C)NC(=O)Nc1ccc2c(c1)C(=O)N([C@H](C)CO)C[C@@H](C)[C@H](CN(C)C(=O)Nc1ccccc1)OCCCC[C@@H](C)O2,-,.,.,-,-
CC(=O)N(C)C[C@H]1Oc2ncc(-c3ccccc3F)cc2C(=O)N([C@H](C)CO)C[C@@H]1C,-,.,.,-,-
C[C@@H]1CN([C@H](C)CO)C(=O)c2cc(NS(=O)(=O)c3ccc(Cl)cc3)ccc2O[C@@H]1CN(C)Cc1ccc2c(c1)OCO2,-,.,.,-,-
CC(C)Oc1ccc(C2CC(=O)N(c3cccc(/C=C/C(=O)O)c3)C2=O)cc1 (centres undefined),.,-,-,+,-
S=c1[nH]c2ncccc2o1,-,-,-,-,-
Cc1cccc(NC(=O)CSc2cccc3cccnc23)c1C,-,-,-,84,-
O=C1C(Cl)=C(Nc2ccc3cn[nH]c3c2)C(=O)c2ccccc21,-,.,-,-,-
C=CCn1c(O)c(N=Nc2ccccc2O)c2ccccc21,-,.,195,-,-
O=C(NCCCn1ccnc1)c1ccc(NS(=O)(=O)c2ccc(Cl)c(Cl)c2)cc1,-,-,-,-,20
CCCCCCCCCc1conc1C(=O)/C=C/c1ccco1,67,.,.,.,.
CO[C@H]1CN(C)C(=O)c2ccc(NC(=O)C3CC3)cc2OC[C@H](C)N(CC2CCCC2)C[C@H]1C,-,.,.,-,-
Cn1cnc(S(=O)(=O)Nc2ccccc2N2CCOCC2)c1,-,-,.,.,15
OCCOCCn1c(C2CCCN2c2nc(-c3ccc(F)cc3)cs2)nc2cc(C(F)(F)F)ccc21 (centres undefined),-,.,108,-,.
CC(C)CC#Cc1ccc2c(c1)O[C@@H](CN(C)Cc1ccc3c(c1)OCO3)[C@@H](C)CN([C@H](C)CO)S2(=O)=O,-,.,.,-,.
COc1cccc(/C=N/NC(=O)C(=O)N2CCCC2)c1O,-,-,-,68,-
COc1cc(/C=N/Nc2nncn2/N=C/c2ccc(O)c(OC)c2)ccc1O,-,-,-,51,-
O=C1C=C(N2CCOCC2)c2cccc3cccc1c23,-,.,.,.,.
Nn1c(SCC(=O)Nc2ccc3c(c2)OCCO3)nnc1-c1ccccn1,.,-,-,70,.
C[C@H](CO)N1C[C@H](C)[C@H](CN(C)C(=O)CN(C)C)Oc2ncc(C#Cc3ccncc3)cc2C1=O,-,.,.,-,-
CC(C)NC(=O)Nc1cccc2c1O[C@H](CN(C)Cc1ccc(Cl)c(Cl)c1)[C@@H](C)CN([C@@H](C)CO)C2=O,-,.,.,-,-
CC(C)(C)OC(=O)NCCCC[C@H](NC(=O)[C@H](Cc1c[nH]c2ccccc12)NC(=O)OCc1ccccc1)C(=O)O,39,-,-,-,-
